Consider 7 sequences from article PMC7862700, “An all-to-all approach to the identification of sequence-specific readers for epigenetic DNA modifications on cytosine”.

Assay in all cases: DAPPL (digital affinity profiling via proximity ligation, sequencing); 10 mM Tris-HCl pH 7.5, 50 mM NaCl, 1 mM DTT, 4% glycerol, room temperature, 30 min; GST-TFs on glutathione beads, 16-mer random dsDNA library, 0.1% formaldehyde crosslink after washing; high values mean tight binding
What all share (conditions): protein: recombinant; tags: N-terminal GST; dsDNA, one strand shown

The target in test [1] is T1, FLI1 (Homo sapiens, UniProt Q01543 1-452).
T1 sequence: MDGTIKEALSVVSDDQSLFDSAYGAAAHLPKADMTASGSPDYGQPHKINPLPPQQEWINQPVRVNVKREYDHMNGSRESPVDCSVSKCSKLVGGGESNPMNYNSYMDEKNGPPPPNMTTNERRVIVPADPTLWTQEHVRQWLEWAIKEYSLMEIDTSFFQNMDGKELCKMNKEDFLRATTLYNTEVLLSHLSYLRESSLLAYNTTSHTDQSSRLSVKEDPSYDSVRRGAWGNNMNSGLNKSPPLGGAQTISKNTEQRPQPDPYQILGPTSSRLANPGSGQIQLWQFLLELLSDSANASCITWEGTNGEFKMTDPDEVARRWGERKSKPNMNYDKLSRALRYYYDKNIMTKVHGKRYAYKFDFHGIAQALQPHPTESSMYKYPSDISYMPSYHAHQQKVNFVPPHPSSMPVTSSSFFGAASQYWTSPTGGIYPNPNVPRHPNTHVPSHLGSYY
In short, it runs like this:
(§1)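 Human transcription factors were made in yeast as GST fusions, captured on glutathione beads and barcoded with DNA. With a tag-only sample included, the pool was incubated with 200 nmole of a random double-stranded 16-mer DNA library in Tris/NaCl/DTT/glycerol buffer at room temperature for 30 min, then crosslinked with 0.1% formaldehyde after washing, ligated by proximity, amplified and sequenced. For binding signal, each hexamer's read frequency for a factor is divided by its frequency for the tag-only sample.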

Test [2] concerns the target T2, ELK1 (Homo sapiens, UniProt P19419 1-428).
T2 sequence: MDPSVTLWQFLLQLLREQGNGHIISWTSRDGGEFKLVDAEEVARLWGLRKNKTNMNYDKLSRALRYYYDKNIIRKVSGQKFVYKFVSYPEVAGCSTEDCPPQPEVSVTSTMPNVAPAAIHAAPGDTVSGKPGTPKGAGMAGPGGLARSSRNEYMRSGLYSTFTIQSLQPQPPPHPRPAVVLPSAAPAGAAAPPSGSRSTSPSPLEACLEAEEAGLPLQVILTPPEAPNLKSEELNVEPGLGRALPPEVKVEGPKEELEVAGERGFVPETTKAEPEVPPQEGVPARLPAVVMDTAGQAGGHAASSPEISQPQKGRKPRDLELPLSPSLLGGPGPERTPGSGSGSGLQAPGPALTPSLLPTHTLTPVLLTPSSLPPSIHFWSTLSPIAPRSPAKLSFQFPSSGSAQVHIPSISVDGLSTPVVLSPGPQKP
In short, it runs like this:
as §1

Test [3] deals with T3, GABPA (Homo sapiens, UniProt Q06546 1-454).
T3 sequence: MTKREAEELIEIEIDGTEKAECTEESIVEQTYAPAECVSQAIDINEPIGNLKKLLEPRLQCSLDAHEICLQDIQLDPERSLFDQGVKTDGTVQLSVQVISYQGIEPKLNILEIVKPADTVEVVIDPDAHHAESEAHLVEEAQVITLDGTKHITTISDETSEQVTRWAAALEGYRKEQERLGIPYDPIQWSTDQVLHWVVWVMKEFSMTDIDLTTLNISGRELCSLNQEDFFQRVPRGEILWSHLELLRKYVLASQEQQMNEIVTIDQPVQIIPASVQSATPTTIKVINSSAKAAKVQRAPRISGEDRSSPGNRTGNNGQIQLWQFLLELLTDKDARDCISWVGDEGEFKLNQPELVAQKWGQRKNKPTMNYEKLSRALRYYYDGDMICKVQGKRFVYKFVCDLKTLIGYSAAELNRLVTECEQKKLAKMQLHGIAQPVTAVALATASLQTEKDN
In short, it runs like this:
as §1

Test [4] concerns the target T4, ERG (Homo sapiens, UniProt P11308 1-479).
T4 sequence: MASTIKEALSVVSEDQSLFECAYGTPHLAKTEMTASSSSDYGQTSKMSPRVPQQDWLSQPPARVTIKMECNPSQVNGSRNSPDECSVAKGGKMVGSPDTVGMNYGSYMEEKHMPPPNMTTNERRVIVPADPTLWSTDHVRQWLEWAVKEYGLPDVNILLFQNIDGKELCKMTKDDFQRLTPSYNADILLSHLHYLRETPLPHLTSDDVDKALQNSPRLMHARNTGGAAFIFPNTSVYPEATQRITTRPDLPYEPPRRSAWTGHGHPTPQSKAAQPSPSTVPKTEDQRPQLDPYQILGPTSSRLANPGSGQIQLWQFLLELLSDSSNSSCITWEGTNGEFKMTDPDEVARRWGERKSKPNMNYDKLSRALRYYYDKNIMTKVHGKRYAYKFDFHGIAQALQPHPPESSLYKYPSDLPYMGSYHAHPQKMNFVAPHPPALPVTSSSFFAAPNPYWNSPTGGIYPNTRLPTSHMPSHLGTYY
In short, it runs like this:
as §1

Test [5] deals with ELF1 (Homo sapiens, UniProt P32519 1-619). In short, it runs like this:
as §1

For test [6], the target named is T5, EHF (Homo sapiens, UniProt Q9NZC4 1-300).
T5 sequence: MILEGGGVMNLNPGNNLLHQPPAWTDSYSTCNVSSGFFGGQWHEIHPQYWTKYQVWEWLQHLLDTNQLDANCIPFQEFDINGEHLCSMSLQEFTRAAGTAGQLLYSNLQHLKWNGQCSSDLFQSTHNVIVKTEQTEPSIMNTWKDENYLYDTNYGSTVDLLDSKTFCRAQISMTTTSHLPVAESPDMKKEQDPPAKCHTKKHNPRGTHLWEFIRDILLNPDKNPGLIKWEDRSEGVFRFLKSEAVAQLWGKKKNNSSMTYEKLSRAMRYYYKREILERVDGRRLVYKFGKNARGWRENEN
In short, it runs like this:
as §1

In test [7] the target is SPI1 (Homo sapiens, UniProt P17947 1-270). In short, it runs like this: as §1
The target in test [8] is SPIB (Homo sapiens, UniProt Q01892 1-262). In short, it runs like this: as §1
Sequence of SPIB (Q01892 whole entry): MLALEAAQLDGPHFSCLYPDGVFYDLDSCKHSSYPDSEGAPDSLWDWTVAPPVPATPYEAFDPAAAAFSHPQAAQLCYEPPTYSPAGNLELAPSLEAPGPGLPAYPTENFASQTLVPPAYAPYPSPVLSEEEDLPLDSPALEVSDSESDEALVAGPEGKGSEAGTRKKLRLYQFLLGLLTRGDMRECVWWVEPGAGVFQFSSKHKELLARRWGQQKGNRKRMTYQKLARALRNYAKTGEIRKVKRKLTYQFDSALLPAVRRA
The target of test [9] is T6, ELK3 (Homo sapiens, UniProt P41970 1-407).
T6 sequence: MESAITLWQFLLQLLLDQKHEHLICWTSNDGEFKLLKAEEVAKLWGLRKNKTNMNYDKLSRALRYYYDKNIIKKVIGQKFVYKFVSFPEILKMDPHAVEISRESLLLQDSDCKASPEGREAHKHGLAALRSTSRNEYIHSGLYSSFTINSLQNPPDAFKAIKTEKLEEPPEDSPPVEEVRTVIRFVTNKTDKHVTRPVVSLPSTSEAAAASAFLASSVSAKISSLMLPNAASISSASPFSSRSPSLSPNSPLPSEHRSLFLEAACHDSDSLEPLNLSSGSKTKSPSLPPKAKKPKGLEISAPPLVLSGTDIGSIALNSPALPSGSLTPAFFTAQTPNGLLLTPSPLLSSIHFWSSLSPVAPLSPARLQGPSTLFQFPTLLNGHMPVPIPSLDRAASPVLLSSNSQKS
In short, it runs like this: as §1

Sequence of ELF1 (P32519 whole entry): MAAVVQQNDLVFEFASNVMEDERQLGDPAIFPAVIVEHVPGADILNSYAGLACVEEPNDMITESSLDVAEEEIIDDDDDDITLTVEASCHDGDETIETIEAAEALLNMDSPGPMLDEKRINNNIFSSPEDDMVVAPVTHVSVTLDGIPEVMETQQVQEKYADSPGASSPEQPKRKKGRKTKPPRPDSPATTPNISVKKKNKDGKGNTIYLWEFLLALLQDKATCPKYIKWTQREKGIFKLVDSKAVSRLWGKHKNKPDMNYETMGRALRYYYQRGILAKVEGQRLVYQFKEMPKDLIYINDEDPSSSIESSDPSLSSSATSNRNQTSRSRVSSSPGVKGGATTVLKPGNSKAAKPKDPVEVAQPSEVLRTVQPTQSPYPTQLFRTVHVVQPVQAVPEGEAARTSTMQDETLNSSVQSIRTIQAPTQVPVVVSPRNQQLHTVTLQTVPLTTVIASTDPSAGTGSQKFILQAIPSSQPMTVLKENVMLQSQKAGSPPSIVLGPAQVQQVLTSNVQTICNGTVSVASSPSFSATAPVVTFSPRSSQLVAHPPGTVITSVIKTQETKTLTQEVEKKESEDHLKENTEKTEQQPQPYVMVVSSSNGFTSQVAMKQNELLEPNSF

For CGTTAC, the binding signal in test [1] is 1.17 fold enrichment (6-mer frequency, TF over GST control); in [2], 1.09 fold enrichment (6-mer frequency, TF over GST control); in test [3], 1.08 fold enrichment (6-mer frequency, TF over GST control); in test [4] it was 1.11 fold enrichment (6-mer frequency, TF over GST control); in test [5], 1.12 fold enrichment (6-mer frequency, TF over GST control); in test [6], 1.14 fold enrichment (6-mer frequency, TF over GST control). In addition, the binding signal is 1.27 fold enrichment (6-mer frequency, TF over GST control) in test [7]; 1.11 fold enrichment (6-mer frequency, TF over GST control) in test [8]; 1.21 fold enrichment (6-mer frequency, TF over GST control) in test [9].
On to CACTCC, for which the binding signal in test [1] is 1.27 fold enrichment (6-mer frequency, TF over GST control); in test [2], 1.41 fold enrichment (6-mer frequency, TF over GST control); in [3], 1.32 fold enrichment (6-mer frequency, TF over GST control); in [4] it was 1.29 fold enrichment (6-mer frequency, TF over GST control); in [5], 1.34 fold enrichment (6-mer frequency, TF over GST control); in test [6], 1.17 fold enrichment (6-mer frequency, TF over GST control). Besides, the binding signal was 1.23 fold enrichment (6-mer frequency, TF over GST control) in test [7]; 1.33 fold enrichment (6-mer frequency, TF over GST control) in [8]; 1.27 fold enrichment (6-mer frequency, TF over GST control) in test [9].
In the case of CGCTGC, the binding signal in test [1] was 1.12 fold enrichment (6-mer frequency, TF over GST control); in test [2], 1.04 fold enrichment (6-mer frequency, TF over GST control); in [3], 1.25 fold enrichment (6-mer frequency, TF over GST control); in test [4] it was 1.22 fold enrichment (6-mer frequency, TF over GST control); in test [5] it was 1.14 fold enrichment (6-mer frequency, TF over GST control); in test [6], 1.28 fold enrichment (6-mer frequency, TF over GST control). Besides, the binding signal in test [7] was 1.07 fold enrichment (6-mer frequency, TF over GST control); in test [8], 1.22 fold enrichment (6-mer frequency, TF over GST control); in [9] it was 1.16 fold enrichment (6-mer frequency, TF over GST control).
GCCCGC: the binding signal was 1.09 fold enrichment (6-mer frequency, TF over GST control) in test [1]; 1.15 fold enrichment (6-mer frequency, TF over GST control) in [2]; 1.1 fold enrichment (6-mer frequency, TF over GST control) in test [3]; 1.1 fold enrichment (6-mer frequency, TF over GST control) in test [4]; 1.07 fold enrichment (6-mer frequency, TF over GST control) in test [5]; 1.09 fold enrichment (6-mer frequency, TF over GST control) in [6]. Further, the binding signal in [7] was 1.01 fold enrichment (6-mer frequency, TF over GST control); in [8], 1.03 fold enrichment (6-mer frequency, TF over GST control); in [9] it was 1.24 fold enrichment (6-mer frequency, TF over GST control).
As for CCCGGC, the binding signal in test [1] was 1.15 fold enrichment (6-mer frequency, TF over GST control); in test [2] it was 1.25 fold enrichment (6-mer frequency, TF over GST control); in test [3], 1.1 fold enrichment (6-mer frequency, TF over GST control); in test [4], 1.15 fold enrichment (6-mer frequency, TF over GST control); in [5] it was 1.17 fold enrichment (6-mer frequency, TF over GST control); in test [6], 1.06 fold enrichment (6-mer frequency, TF over GST control). Also, the binding signal is 1.13 fold enrichment (6-mer frequency, TF over GST control) in test [7]; 1.13 fold enrichment (6-mer frequency, TF over GST control) in test [8]; 1.22 fold enrichment (6-mer frequency, TF over GST control) in [9].
GGAAAA: the binding signal was 1.16 fold enrichment (6-mer frequency, TF over GST control) in test [1]; 1.17 fold enrichment (6-mer frequency, TF over GST control) in test [2]; 1.2 fold enrichment (6-mer frequency, TF over GST control) in test [3]; 1.3 fold enrichment (6-mer frequency, TF over GST control) in [4]; 1.14 fold enrichment (6-mer frequency, TF over GST control) in [5]; 1.38 fold enrichment (6-mer frequency, TF over GST control) in test [6]. The binding signal in [7] is 1.2 fold enrichment (6-mer frequency, TF over GST control); in test [8], 1.35 fold enrichment (6-mer frequency, TF over GST control); in test [9], 1.22 fold enrichment (6-mer frequency, TF over GST control).
Regarding CCGCTA, the binding signal in [1] is 1.45 fold enrichment (6-mer frequency, TF over GST control); in [2], 1.37 fold enrichment (6-mer frequency, TF over GST control); in test [3] it was 1.2 fold enrichment (6-mer frequency, TF over GST control); in [4], 1.37 fold enrichment (6-mer frequency, TF over GST control); in test [5] it was 1.27 fold enrichment (6-mer frequency, TF over GST control); in test [6], 1.41 fold enrichment (6-mer frequency, TF over GST control). For the same sequence, the binding signal was 1.51 fold enrichment (6-mer frequency, TF over GST control) in test [7]; 1.46 fold enrichment (6-mer frequency, TF over GST control) in [8]; 1.37 fold enrichment (6-mer frequency, TF over GST control) in test [9].
